Experimental data reported in PubChem BioAssay.
For some assays here: Potency and affinity values are given separately. Active and inactive are the calls of the source. Unless noted, how the calls were made is not given here.

Legend:
[1] = antimalarial activity against Dd2 strain (AID 2302;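 active means growth inhibition above 50% at the single 2 µM test dose, taken to imply half-maximal potency below 2 µM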;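 further: 0% = DMSO untreated growth and 100% = chloroquine plus artemisinin killed control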); conditions: P. falciparum Dd2 in RBCs, LDH growth readout, 72 h; at 2 µM; hits give high values
[2] = HepG2 cytotoxicity, primary screen, cytotoxicity control for P. falciparum antimalarial project, cell-based, ATP luminescence (AID 2303;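 active means inhibition above 50%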;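 further: 0% = DMSO wells and 100% = digitonin-killed cells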); conditions: HepG2 viability, 24-48 h, at 10 µM, hits give high values
[3] = molecular target: L-lactate dehydrogenase (Plasmodium falciparum (isolate CDC / Honduras)) (UniProt Q27743); test: PfLDH activity inhibition – cell lysate, 3D7 strain, counter-screen for P. falciparum growth inhibition project (AID 2304);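 further: 0% = vehicle and 100% = reference inhibitor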; conditions: P. falciparum 3D7 crude extract, LDH APAD/NBT absorbance; at 2 µM; hits give high values
Chain of L-lactate dehydrogenase (Plasmodium falciparum (isolate CDC / Honduras)) (Q27743 whole entry, looked up): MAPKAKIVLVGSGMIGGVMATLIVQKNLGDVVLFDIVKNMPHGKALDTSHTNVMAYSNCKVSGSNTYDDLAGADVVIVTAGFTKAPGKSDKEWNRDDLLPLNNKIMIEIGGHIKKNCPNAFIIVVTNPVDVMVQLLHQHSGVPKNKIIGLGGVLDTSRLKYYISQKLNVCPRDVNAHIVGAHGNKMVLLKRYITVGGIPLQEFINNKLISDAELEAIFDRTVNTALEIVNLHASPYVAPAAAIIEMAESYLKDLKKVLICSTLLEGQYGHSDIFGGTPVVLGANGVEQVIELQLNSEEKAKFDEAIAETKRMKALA

[4] = inhibition of 3D7 malaria parasite growth – strain 3D7 (AID 2306);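 further: 0% = DMSO wells and 100% = chloroquine plus artemisinin control wells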; conditions: P. falciparum 3D7 erythrocytic growth, LDH absorbance, 72 h; at 2 µM; hits give high values
[5] = molecular target: Calcium-dependent protein kinase 1 (Plasmodium falciparum (isolate 3D7)) (UniProt P62344); test: PfCDPK1 kinase inhibitors, biochemical, TCAMS library (AID 1159585; cut-off not given, nearly all actives have IC50 up to about 0.98 µM;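 further: inhibitors leave more ATP so luminescence rises with inhibition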); conditions: recombinant PfCDPK1, Kinase-Glo ATP depletion luminescence
Chain of Calcium-dependent protein kinase 1 (Plasmodium falciparum (isolate 3D7)) (P62344 whole entry, looked up): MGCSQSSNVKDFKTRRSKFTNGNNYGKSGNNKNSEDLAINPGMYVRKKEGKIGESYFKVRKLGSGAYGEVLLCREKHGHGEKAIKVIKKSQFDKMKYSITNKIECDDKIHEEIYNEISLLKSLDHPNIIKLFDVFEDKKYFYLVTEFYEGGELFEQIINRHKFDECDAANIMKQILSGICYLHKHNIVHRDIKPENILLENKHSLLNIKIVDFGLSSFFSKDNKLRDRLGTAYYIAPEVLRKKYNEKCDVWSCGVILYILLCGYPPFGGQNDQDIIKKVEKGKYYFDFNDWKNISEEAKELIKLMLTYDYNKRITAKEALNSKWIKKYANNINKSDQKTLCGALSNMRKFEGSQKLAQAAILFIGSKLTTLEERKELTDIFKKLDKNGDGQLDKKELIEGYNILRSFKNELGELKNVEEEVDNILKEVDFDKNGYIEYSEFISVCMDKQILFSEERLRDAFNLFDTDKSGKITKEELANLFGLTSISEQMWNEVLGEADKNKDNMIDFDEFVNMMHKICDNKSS

[6] = molecular target: Plasmodium falciparum protein kinase 6 (PK6, PF3D7_1337100) (UniProt Q8IDW1); test: PfPK6 kinase inhibitors, biochemical, TCAMS library (AID 1159586); conditions: recombinant PfPK6, Kinase-Glo ATP depletion luminescence
Chain of Plasmodium falciparum protein kinase 6 (PK6, PF3D7_1337100) (Q8IDW1 1-305): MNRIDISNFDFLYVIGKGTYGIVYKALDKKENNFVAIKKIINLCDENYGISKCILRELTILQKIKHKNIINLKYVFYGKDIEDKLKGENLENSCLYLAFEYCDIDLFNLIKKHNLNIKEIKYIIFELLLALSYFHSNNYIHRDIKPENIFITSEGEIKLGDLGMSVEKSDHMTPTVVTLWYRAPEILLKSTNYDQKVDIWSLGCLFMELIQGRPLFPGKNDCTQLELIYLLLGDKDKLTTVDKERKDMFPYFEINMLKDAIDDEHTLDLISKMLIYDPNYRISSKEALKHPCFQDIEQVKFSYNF

[7] = molecular target: Protein kinase 7 (PK7), Plasmodium falciparum 3D7 (PF3D7_0213400) (UniProt Q7YTF7); test: inhibition of Plasmodium PK7 catalytic activity – biochemical, TCAMS antimalarial set, Kinase-Glo luminescence (AID 1159587); conditions: recombinant PfPK7, Kinase-Glo ATP depletion luminescence
Chain of Protein kinase 7 (PK7), Plasmodium falciparum 3D7 (PF3D7_0213400) (Q7YTF7 1-343): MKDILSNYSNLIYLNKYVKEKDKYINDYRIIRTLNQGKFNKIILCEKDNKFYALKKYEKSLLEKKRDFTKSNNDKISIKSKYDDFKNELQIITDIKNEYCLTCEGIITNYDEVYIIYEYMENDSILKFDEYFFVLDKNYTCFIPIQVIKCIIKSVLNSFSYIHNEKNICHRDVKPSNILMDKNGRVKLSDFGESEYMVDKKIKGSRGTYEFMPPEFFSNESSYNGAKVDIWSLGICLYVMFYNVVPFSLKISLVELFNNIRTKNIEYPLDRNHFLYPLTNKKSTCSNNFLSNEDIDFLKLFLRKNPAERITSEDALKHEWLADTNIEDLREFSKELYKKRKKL

[8] = molecular target: Calcium-dependent protein kinase 4 (Plasmodium falciparum (isolate 3D7)) (UniProt Q8IBS5); test: PfCDPK4 kinase inhibitors, biochemical, TCAMS library (AID 1159588; cut-off not given, nearly all actives have IC50 up to about 0.91 µM); conditions: recombinant PfCDPK4, Kinase-Glo ATP depletion luminescence
Chain of Calcium-dependent protein kinase 4 (Plasmodium falciparum (isolate 3D7)) (Q8IBS5 whole entry, looked up): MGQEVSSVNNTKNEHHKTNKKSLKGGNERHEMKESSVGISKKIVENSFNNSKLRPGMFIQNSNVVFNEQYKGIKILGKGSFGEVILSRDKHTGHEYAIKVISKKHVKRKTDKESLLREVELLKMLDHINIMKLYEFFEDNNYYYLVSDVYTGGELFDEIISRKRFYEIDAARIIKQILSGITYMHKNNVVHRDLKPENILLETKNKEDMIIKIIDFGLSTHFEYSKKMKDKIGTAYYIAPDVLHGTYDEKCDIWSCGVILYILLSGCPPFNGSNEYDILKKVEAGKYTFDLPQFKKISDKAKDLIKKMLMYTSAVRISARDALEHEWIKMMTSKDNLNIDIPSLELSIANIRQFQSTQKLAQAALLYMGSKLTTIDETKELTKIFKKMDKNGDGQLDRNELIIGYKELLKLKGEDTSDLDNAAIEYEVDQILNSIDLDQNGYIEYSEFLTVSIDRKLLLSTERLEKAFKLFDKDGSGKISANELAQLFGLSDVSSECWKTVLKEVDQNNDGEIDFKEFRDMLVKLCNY

CCn1ncc(Cl)c1CN(C)S(=O)(=O)c1ccc(Br)cc1
inactive: inhibition [2] 9% | inhibition [3] 4% | outcome [5] | outcome [6] | outcome [7] | outcome [8]
active: growth inhibition [1] 70% | growth inhibition [4] 90%

CNS(=O)(=O)c1ccc2c(c1)nc(C1CCN(CC3CCC(NC(=O)/C=C/c4ccc(Cl)c(Cl)c4)CC3)CC1)n2C (stereo not given)
active: growth inhibition [1] 96% | growth inhibition [4] 102%
inactive: inhibition [2] 5% | inhibition [3] -2% | outcome [5] | outcome [6] | outcome [7] | outcome [8]

O=C(NC1CC1)c1ccc(N2CCCC(COc3ccc4c(c3)CCCC4)C2)nc1 (stereo not given)
active: growth inhibition [1] 65% | growth inhibition [4] 85%
inactive: inhibition [2] -5% | inhibition [3] -5% | outcome [5] | outcome [6] | outcome [7] | outcome [8]

Cc1ccc(C(C)C)cc1CON1C(N)=NC(N)=NC1(C)C
active: growth inhibition [1] 92% | inhibition [2] 66% | growth inhibition [4] 94%
inactive: inhibition [3] -3% | outcome [5] | outcome [6] | outcome [7] | outcome [8]

c1cncc(CCNCc2ccc(-c3ccc(-c4nc5ccccc5[nH]4)s3)cc2)c1
inactive: inhibition [2] 35% | inhibition [3] -3% | outcome [5] | outcome [6] | outcome [7] | outcome [8]
active: growth inhibition [1] 99% | growth inhibition [4] 101%

Cc1cccc2[nH]c(-c3ccc(-c4ccc(CNCc5ccc(S(C)(=O)=O)cc5)cc4)cc3)nc12
inactive: growth inhibition [1] 38% | inhibition [2] 19% | inhibition [3] -1% | outcome [5] | outcome [6] | outcome [7] | outcome [8]
active: growth inhibition [4] 93%

COc1ccc(-c2ccc(NC(=O)c3ccc(Cl)cc3)cc2)cc1CN1CCNCC1
inactive: growth inhibition [1] 24% | inhibition [2] 14% | inhibition [3] 5% | outcome [5] | outcome [6] | outcome [7] | outcome [8]
active: growth inhibition [4] 99%

O=C(N[C@@H](Cc1ccccc1)C(=O)NCCN1CCOCC1)c1ccc(O)c(-c2ccc(Cl)c(Cl)c2)c1
active: growth inhibition [4] 97%
inactive: growth inhibition [1] 31% | inhibition [2] -4% | inhibition [3] 5% | outcome [5] | outcome [6] | outcome [7] | outcome [8]

CCC1N=C(N)N=C(N)N1OCCCOc1c(Cl)cc(Cl)cc1Cl (stereo not given)
inactive: inhibition [3] 2% | outcome [5] | outcome [6] | outcome [7] | outcome [8]
active: growth inhibition [1] 96% | inhibition [2] 67% | growth inhibition [4] 95%

O=C(Nc1ccc(N2CCCN(Cc3cccc(F)c3)CC2)cc1)c1ccccc1
inactive: inhibition [2] 25% | inhibition [3] -4% | outcome [5] | outcome [6] | outcome [7] | outcome [8]
active: growth inhibition [1] 95% | growth inhibition [4] 95%

Cn1cncc1C(=O)NC1CCN(c2ccnc(Nc3ccc(F)cc3)n2)C1 (stereo not given)
inactive: inhibition [2] 2% | inhibition [3] -7% | outcome [5] | outcome [6] | outcome [7] | outcome [8]
active: growth inhibition [1] 83% | growth inhibition [4] 97%

O=C(NC1CCN(Cc2ccc(O)cc2)CC1)c1ccc(Cl)c(Cl)c1
inactive: growth inhibition [1] 3% | inhibition [2] 1% | inhibition [3] 4% | outcome [5] | outcome [6] | outcome [7] | outcome [8]
active: growth inhibition [4] 95%

Cc1cc(CNCCCCCCNCc2ccc(-c3ccccc3)cc2)ccc1O
active: inhibition [2] 90% | growth inhibition [4] 98%
inactive: growth inhibition [1] -2% | inhibition [3] -3% | outcome [5] | outcome [6] | outcome [7] | outcome [8]

O=C(Nc1ccc(-c2csc(-c3nc4ccccc4[nH]3)c2)cc1)Nc1ccc(F)c(F)c1F
active: growth inhibition [1] 64% | inhibition [2] 67% | growth inhibition [4] 100%
inactive: inhibition [3] 2% | outcome [5] | outcome [6] | outcome [7] | outcome [8]

CSc1nc2nc(C)c(Cc3cccc(F)c3)c(C)n2n1
inactive: growth inhibition [1] 45% | inhibition [2] 3% | inhibition [3] 0% | outcome [5] | outcome [6] | outcome [7] | outcome [8]
active: growth inhibition [4] 87%

Cc1ccc(S(=O)(=O)N2CCN(C(=O)c3cc(-c4cccs4)[nH]n3)CC2)c(C)c1
active: growth inhibition [1] 81% | growth inhibition [4] 85%
inactive: inhibition [2] -1% | inhibition [3] -1% | outcome [5] | outcome [6] | outcome [7] | outcome [8]

O=C1C(C2CCC(c3ccc(Cl)cc3)CC2)=C2OCC3COC2(O3)c2ccccc21 (stereo not given)
active: growth inhibition [1] 97% | growth inhibition [4] 98%
inactive: inhibition [2] 7% | inhibition [3] -2% | outcome [5] | outcome [6] | outcome [7] | outcome [8]

Cc1nc2c(c(O)c1Cl)-c1ccc(Oc3cccc(C(F)(F)F)c3)cc1C2=O
active: growth inhibition [1] 95% | growth inhibition [4] 94%
inactive: inhibition [2] 25% | inhibition [3] -6% | outcome [5] | outcome [6] | outcome [7] | outcome [8]

CN1CCCC(CN2CCN(Cc3cccc(-c4ccc(-c5nc6ccccc6[nH]5)s4)c3)CC2)C1 (stereo not given)
inactive: inhibition [3] -6% | outcome [5] | outcome [6] | outcome [7] | outcome [8]
active: growth inhibition [1] 99% | inhibition [2] 52% | growth inhibition [4] 99%

COc1ccc(NC(=O)C=Cc2ccc(Oc3ccccc3Cl)c([N+](=O)[O-])c2)cc1OCCN(C(C)C)C(C)C
inactive: inhibition [2] 31% | inhibition [3] 2% | outcome [5] | outcome [6] | outcome [7] | outcome [8]
active: growth inhibition [1] 97% | growth inhibition [4] 99%

O=C(NCc1cccs1)[C@H](Cc1ccccc1)Nc1ccnc(NCC2CCCCC2)n1
inactive: inhibition [2] 5% | inhibition [3] -2% | outcome [5] | outcome [6] | outcome [7] | outcome [8]
active: growth inhibition [1] 67% | growth inhibition [4] 83%

Cc1cc(N(C)C)nc(Nc2ccc(NC(=O)c3ccccc3C)cc2)n1
active: growth inhibition [4] 93%
inactive: growth inhibition [1] 16% | inhibition [2] -5% | inhibition [3] -2% | outcome [5] | outcome [6] | outcome [7] | outcome [8]

COc1ccc(CCN(C)CCCOc2ccc(NC(=O)COc3cccc4sc5ccccc5c(=O)c34)cc2)cc1OC
inactive: inhibition [3] 1% | outcome [5] | outcome [6] | outcome [7] | outcome [8]
active: growth inhibition [1] 90% | inhibition [2] 99% | growth inhibition [4] 94%

CS(=O)(=O)NCCCNCc1ccc(-c2cccc(-c3nc4ccc(F)cc4[nH]3)c2)cc1
active: growth inhibition [4] 98%
inactive: growth inhibition [1] 1% | inhibition [2] 15% | inhibition [3] 5% | outcome [5] | outcome [6] | outcome [7] | outcome [8]

Cc1cc(N2CCCCC2)nc2ccc(NC(=O)c3cccc([N+](=O)[O-])c3)cc12
inactive: inhibition [2] 9% | inhibition [3] 2% | outcome [5] | outcome [6] | outcome [7] | outcome [8]
active: growth inhibition [1] 99% | growth inhibition [4] 95%

O=C(NCc1cccc(F)c1)Nc1ccc(-c2ccc(-c3nc4ccc(C(F)(F)F)cc4[nH]3)cc2)cc1
active: growth inhibition [4] 100%
inactive: growth inhibition [1] 24% | inhibition [2] 46% | inhibition [3] 0% | outcome [5] | outcome [6] | outcome [7] | outcome [8]

COc1ccc(Cn2ncc3c4c(N)nc(N)nc4ccc32)cc1OC
active: growth inhibition [1] 95% | inhibition [2] 68% | growth inhibition [4] 94%
inactive: inhibition [3] 3% | outcome [5] | outcome [6] | outcome [7] | outcome [8]

CCOCc1cn(CC(=O)c2ccc(-c3ccccc3)cc2)c(C)nc1=N
active: growth inhibition [1] 72% | growth inhibition [4] 93%
inactive: inhibition [2] 13% | inhibition [3] 5% | outcome [5] | outcome [6] | outcome [7] | outcome [8]

COc1ccc(CNCc2ccccc2)cc1-c1ccc(S(=O)(=O)NCCN2CCCC2)c(F)c1
inactive: growth inhibition [1] 42% | inhibition [2] 29% | inhibition [3] 5% | outcome [5] | outcome [6] | outcome [7] | outcome [8]
active: growth inhibition [4] 87%

CN(C)C(=O)O[C@@H]1CN[C@H](C#Cc2cc3ncnc(Nc4ccc5c(cnn5Cc5cccc(F)c5)c4)c3s2)C1
inactive: inhibition [2] 0% | inhibition [3] 7% | outcome [5] | outcome [6] | outcome [7] | outcome [8]
active: growth inhibition [1] 68% | growth inhibition [4] 97%

Cc1cc(N[C@@H](CC(C)C)C(=O)NCCOc2ccccc2)nc(NCC2CCCCC2)n1
inactive: inhibition [2] 24% | inhibition [3] -1% | outcome [5] | outcome [6] | outcome [7] | outcome [8]
active: growth inhibition [1] 53% | growth inhibition [4] 97%

COc1cc2nc(N3CC(C)N(C(=O)Cc4ccc(-c5ccccc5)cc4)C(C)C3)nc(N)c2cc1OC (stereo not given)
active: growth inhibition [4] 100%
inactive: growth inhibition [1] 12% | inhibition [2] 26% | inhibition [3] -5% | outcome [5] | outcome [6] | outcome [7] | outcome [8]

Cc1ccc(Cn2ncc(NC3CCNCC3)c(Cl)c2=O)cc1NC(=O)Nc1ccc(-c2ccccc2)cc1
inactive: inhibition [2] 18% | inhibition [3] -2% | outcome [5] | outcome [6] | outcome [7] | outcome [8]
active: growth inhibition [1] 61% | growth inhibition [4] 99%

COc1cc(C(=O)Nc2cccc(-c3nc4ccccc4[nH]3)c2)ccc1OC(C)=O
inactive: growth inhibition [1] 37% | inhibition [2] 16% | inhibition [3] -4% | outcome [5] | outcome [6] | outcome [7] | outcome [8]
active: growth inhibition [4] 83%

CN1CCN(c2nc(NCCNc3ccc([N+](=O)[O-])cc3)c3ccccc3n2)CC1
active: growth inhibition [4] 90%
inactive: growth inhibition [1] 25% | inhibition [2] 37% | inhibition [3] 6% | outcome [5] | outcome [6] | outcome [7] | outcome [8]

COC(=O)c1ccc(CCC(C)NCC(O)c2cccc(C(F)(F)F)c2)cc1 (stereo not given)
active: growth inhibition [1] 99% | growth inhibition [4] 99%
inactive: inhibition [2] 16% | inhibition [3] -7% | outcome [5] | outcome [6] | outcome [7] | outcome [8]

CCCCCCOc1ccc(C(=O)N[C@H]2CCN(CCCCCNC(=O)/C=C/c3ccc(Cl)c(Cl)c3)C2)cc1
inactive: growth inhibition [1] 25% | inhibition [2] 10% | inhibition [3] -5% | outcome [5] | outcome [6] | outcome [7] | outcome [8]
active: growth inhibition [4] 99%

COc1ccc(C(=O)N[C@@H](CC(C)C)C(=O)NC2CC[C@@H](C)N(C(=O)Nc3ccc(Cl)cc3)CC2=O)cc1OCCN1CCOCC1 (stereo not given in full)
active: growth inhibition [1] 91% | growth inhibition [4] 96%
inactive: inhibition [2] 5% | inhibition [3] 5% | outcome [5] | outcome [6] | outcome [7] | outcome [8]

Fc1cc(Cl)ccc1Nc1ccnc2cc(-c3ccc(CN4CCSCC4)o3)ccc12
active: growth inhibition [1] 99% | growth inhibition [4] 100%
inactive: inhibition [2] 17% | inhibition [3] 0% | outcome [5] | outcome [6] | outcome [7] | outcome [8]

COc1cc(OC)cc(-c2nn(-c3ccc([N+](=O)[O-])cc3C#N)c(=S)n2CC2CCCO2)c1 (stereo not given)
inactive: inhibition [2] 9% | inhibition [3] 0% | outcome [5] | outcome [6] | outcome [7] | outcome [8]
active: growth inhibition [1] 75% | growth inhibition [4] 98%
